# Measured values taken from PubChem BioAssay (Tox21).
# “And” between values parts separate entries of the source, which are not always exact repeats. Equal entries are not always repeated. Inconclusive results are not listed. Where a call stands in place of a potency, no number is given. A number with no mark means an inactive call. The source made the active and inactive calls. The call rests on the fitted dose curve; in most records, active means well fitted curve in the direction sought with a large enough effect in the repeat runs; inconclusive means weak or mixed curves; inactive means no such curve, though single readings can be large; an effect the other way counts as inactive or inconclusive.
# What was measured:
# [1] = biological target: Cytochrome P450 2C9 (Homo sapiens) (UniProt P11712); assay: Cytochrome P450 Family 2 Subfamily C Member 9 (CYP2C9) small molecule antagonists: luciferase reporter qHTS assay (AID 1671198); on activity change, negative = inhibition: series mostly up to about 120 µM
# Cytochrome P450 2C9 (Homo sapiens), sequence (P11712 whole entry, looked up): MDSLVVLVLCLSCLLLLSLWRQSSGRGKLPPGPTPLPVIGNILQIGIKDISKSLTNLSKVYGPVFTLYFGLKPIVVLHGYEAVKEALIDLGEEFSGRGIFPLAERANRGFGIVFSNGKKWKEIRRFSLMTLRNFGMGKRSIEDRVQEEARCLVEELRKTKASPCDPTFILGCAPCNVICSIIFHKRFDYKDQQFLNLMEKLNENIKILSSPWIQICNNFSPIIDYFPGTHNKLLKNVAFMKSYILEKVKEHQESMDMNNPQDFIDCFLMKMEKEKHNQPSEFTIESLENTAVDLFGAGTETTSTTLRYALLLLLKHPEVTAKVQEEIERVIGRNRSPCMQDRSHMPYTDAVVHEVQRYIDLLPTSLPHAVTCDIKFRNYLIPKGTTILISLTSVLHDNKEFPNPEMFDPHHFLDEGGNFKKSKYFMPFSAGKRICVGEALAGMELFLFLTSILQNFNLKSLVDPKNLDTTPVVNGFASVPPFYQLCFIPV
# Summary of the method: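 CYP2C9 activity was measured with a P450-Glo proluciferin substrate. Enzyme–substrate mix was held with compound for 10 min at room temperature, then NADPH regeneration solution was added for 1 h at 37C. Luciferin product was read as luminescence.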
# [2] = biological target: Cytochrome P450 1A2 (Homo sapiens) (UniProt P05177); assay: Cytochrome P450 Family 1 Subfamily A Member 2 (CYP1A2) small molecule antagonists: luciferase reporter qHTS assay (AID 1671199); on activity change, negative = inhibition: series mostly up to about 120 µM
# Cytochrome P450 1A2 (Homo sapiens), sequence (P05177 whole entry, looked up): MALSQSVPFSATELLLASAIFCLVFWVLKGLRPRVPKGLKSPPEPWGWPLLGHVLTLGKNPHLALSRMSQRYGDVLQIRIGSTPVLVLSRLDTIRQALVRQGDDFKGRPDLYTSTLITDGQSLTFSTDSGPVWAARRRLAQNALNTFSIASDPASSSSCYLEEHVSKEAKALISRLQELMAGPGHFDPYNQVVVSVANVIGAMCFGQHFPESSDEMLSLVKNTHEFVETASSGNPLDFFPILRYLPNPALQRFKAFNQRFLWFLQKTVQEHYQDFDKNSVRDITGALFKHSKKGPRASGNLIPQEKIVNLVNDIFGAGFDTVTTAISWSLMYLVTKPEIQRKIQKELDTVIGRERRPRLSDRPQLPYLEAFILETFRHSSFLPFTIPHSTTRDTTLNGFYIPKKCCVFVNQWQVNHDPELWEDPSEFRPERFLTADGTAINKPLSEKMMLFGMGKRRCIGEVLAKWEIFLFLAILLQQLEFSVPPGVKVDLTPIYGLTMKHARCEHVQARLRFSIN
# Summary of the method: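 Steps: enzyme-substrate mix dispensed; test compounds and furafylline control pinned in; 10 min room temperature; NADPH regeneration solution added, 1 h; reaction stopped with luciferin detection reagent; luminescence read after 20 min.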
# [3] = biological target: Voltage-gated inwardly rectifying potassium channel KCNH2 (Homo sapiens) (UniProt Q12809); assay: Human Ether-a-go-go-Related Gene (hERG) channel small molecule antagonists: fluorescence cell-based qHTS assay (AID 1671200);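 on activity change, negative = inhibition: hERG-expressing U2OS cells given a thallium stimulus after FluxOR II dye loading; series mostly up to about 77 µM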
# Voltage-gated inwardly rectifying potassium channel KCNH2 (Homo sapiens), sequence (Q12809 whole entry, looked up): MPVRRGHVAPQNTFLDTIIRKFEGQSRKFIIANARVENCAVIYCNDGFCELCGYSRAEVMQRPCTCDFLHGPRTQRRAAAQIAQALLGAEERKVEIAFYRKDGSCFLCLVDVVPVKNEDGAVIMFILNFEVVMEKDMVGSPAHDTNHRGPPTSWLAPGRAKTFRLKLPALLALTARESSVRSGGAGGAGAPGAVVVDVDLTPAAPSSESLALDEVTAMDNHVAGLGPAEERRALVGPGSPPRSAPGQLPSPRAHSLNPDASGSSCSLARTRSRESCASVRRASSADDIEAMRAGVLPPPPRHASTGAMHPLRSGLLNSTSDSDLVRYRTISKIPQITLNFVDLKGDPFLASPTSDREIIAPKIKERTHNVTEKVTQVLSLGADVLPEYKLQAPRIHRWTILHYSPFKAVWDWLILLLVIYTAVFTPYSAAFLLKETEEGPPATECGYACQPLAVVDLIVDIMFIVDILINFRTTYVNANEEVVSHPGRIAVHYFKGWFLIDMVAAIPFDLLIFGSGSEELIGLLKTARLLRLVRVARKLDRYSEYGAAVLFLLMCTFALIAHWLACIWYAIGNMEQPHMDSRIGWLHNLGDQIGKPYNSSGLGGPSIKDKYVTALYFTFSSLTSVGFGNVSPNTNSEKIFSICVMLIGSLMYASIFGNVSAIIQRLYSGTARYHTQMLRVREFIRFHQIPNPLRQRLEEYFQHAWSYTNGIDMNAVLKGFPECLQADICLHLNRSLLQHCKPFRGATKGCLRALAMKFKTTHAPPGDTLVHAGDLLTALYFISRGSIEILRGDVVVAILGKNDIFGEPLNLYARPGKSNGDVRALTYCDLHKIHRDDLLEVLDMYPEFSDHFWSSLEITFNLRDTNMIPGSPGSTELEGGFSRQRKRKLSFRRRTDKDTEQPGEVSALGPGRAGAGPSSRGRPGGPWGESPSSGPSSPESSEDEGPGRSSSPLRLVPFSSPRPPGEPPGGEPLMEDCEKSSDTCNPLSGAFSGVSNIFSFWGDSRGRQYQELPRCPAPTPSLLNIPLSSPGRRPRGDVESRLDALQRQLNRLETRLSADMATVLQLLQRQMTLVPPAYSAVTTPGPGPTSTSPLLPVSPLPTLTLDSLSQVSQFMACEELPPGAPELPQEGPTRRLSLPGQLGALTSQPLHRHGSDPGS
# Summary of the method: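 In this thallium-flux screen, overnight-cultured U2OS cells bearing the channel are dye-loaded in darkness for an hour, rested 10 min at room temperature, and then monitored kinetically at 480/540 nm for two minutes post-stimulus.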
# [4] = biological target: Cytochrome P450 3A4 (Homo sapiens) (UniProt P08684); assay: Cytochrome P450 Family 3 Subfamily A Member 4 (CYP3A4) small molecule antagonists: luciferase reporter qHTS assay (AID 1671201); on activity change, negative = inhibition: series mostly up to about 120 µM
# Cytochrome P450 3A4 (Homo sapiens), sequence (P08684 whole entry, looked up): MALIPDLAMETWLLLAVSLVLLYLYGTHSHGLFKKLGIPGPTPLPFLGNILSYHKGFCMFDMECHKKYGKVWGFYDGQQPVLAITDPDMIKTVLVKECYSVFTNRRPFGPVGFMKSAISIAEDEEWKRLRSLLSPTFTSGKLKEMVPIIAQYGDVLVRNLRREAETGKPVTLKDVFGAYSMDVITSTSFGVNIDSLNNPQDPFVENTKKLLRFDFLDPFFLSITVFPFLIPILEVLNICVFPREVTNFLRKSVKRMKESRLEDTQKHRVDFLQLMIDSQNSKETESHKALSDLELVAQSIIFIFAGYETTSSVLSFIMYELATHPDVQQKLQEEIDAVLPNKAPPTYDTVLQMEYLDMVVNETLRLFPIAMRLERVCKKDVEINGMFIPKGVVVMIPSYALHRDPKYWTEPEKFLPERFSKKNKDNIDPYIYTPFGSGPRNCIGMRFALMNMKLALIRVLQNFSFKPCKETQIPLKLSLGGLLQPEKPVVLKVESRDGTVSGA
# Summary of the method: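 CYP3A4 activity was followed with a P450-Glo proluciferin substrate. Test compounds in DMSO were preincubated 10 min; NADPH regeneration then ran 1 h, and light output was read 20 min after detection reagent.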
# Further: nearly all actives have a fitted effect of over 50% in size.
# Potency means the concentration at half of the fitted maximal effect.
Compound,Potency [1],Potency [2],Potency [3],Potency [4],"activity change, negative = inhibition [2]","activity change, negative = inhibition [3]","activity change, negative = inhibition [1]","activity change, negative = inhibition [4]"
Cc1c(C(=O)O)cccc1[N+](=O)[O-],inactive,inactive,inactive,inactive,–,–,–,–
CCc1c(Br)c(Br)c(Br)c(Br)c1Br,inactive,11.2 µM (active),inactive,inactive,–,–,–,–
CC[N+](CC)(CC)Cc1ccccc1,inactive,inactive,inactive,inactive,–,–,–,–
Cc1cncc(C)c1,inactive,inactive,inactive,inactive,–,–,–,–
CCCCCCCC(C)=O,inactive,35.6 µM (active),inactive,inactive,–,–,–,–
CC(=O)C=O,inactive,inactive,inactive,inactive,–,–,–,–
C=C/C=C/C=C/CCCCC,16.9 µM (active),–,–,16.9 µM (active),-9.41% [at 23.6 µM],-12.1% [at 15.8 µM],–,–
O=C1OC(=O)c2ccc3c4c(ccc1c24)C(=O)OC3=O,inactive,inactive,inactive,inactive,–,–,–,–
Cc1cc(Nc2ccc(O)cc2)ccc1N,5.62 µM (active),35.4 µM (active),inactive,7.93 µM (active),–,–,–,–
OCCC(O)CO (centres undefined),inactive,inactive,inactive,inactive,–,–,–,–
C=CC(=O)OCCN(CC)CC,inactive,inactive,inactive,inactive,–,–,–,–
O=C(O)c1cccc(Cl)n1,inactive,inactive,inactive,inactive,–,–,–,–
N[C@@H](CSSC[C@H](N)C(=O)O)C(=O)O,–,–,–,–,-15.1% [at 0.435 µM],-0.819% [at 0.29 µM],1.25% [at 0.435 µM],5.27% [at 0.435 µM]
CCC(=O)CC(C)CC (centres undefined),–,–,–,–,-14.4% [at 0.435 µM],2.31% [at 0.29 µM],-10.1% [at 0.435 µM],-0.0732% [at 0.435 µM]
COc1cccc(OC)c1O,35.6 µM (active),35.6 µM (active),inactive,inactive,–,–,–,–
CC1CCCCC1,inactive,63.3 µM (active),inactive,inactive,–,–,–,–
CCOC(OCC)C(=O)c1ccccc1,inactive,31.7 µM (active),inactive,inactive,–,–,–,–
COC(=O)NCCC[Si](OC)(OC)OC,inactive,inactive,inactive,28.3 µM (active),–,–,–,–

Compound,Potency [1],Potency [2],Potency [3],Potency [4],"activity change, negative = inhibition [2]","activity change, negative = inhibition [3]","activity change, negative = inhibition [1]","activity change, negative = inhibition [4]"
CCN=c1cc2oc3cc(NCC)c(C)cc3c(-c3ccccc3C(=O)OCC)c-2cc1C,7.94 µM (active) and 12.6 µM (active),inactive,2.45 µM (active) and 2.19 µM (active),999 nM (active) and 2 µM (active),–,–,–,–
C[Si](C)O[Si](C)C,inactive,inactive,inactive,inactive,–,–,–,–
OCCCCl,inactive,inactive,inactive,inactive,–,–,–,–
CCCCCCCC(=O)OCC,inactive,inactive,inactive,inactive,–,–,–,–
C=C(C)CCCC,inactive,inactive,inactive,inactive,–,–,–,–
CCc1cccc(C)c1,inactive,inactive,inactive,inactive,–,–,–,–
CSc1c(Cl)c(Cl)c(Cl)c(Cl)c1Cl,inactive,14.1 µM (active),inactive,inactive,–,–,–,–
CCN(CC)CCNc1ccc(CO)c2sc3ccccc3c(=O)c12,inactive,0.512 µM (active),10.7 µM (active),inactive,–,–,–,–
CO[Si](CCCNCCNCCN)(OC)OC,inactive,inactive,inactive,inactive,–,–,–,–
CCCCCCCCCCOCC(O)CN (centres undefined),13.8 µM (active),2.88 µM (active),23.9 µM (active),inactive,–,–,–,–
CCN(CC)c1ccc(N)cc1,23.1 µM (active),41 µM (active),25.2 µM (active),11.6 µM (active),–,–,–,–
Brc1ccccn1,inactive,inactive,inactive,inactive,–,–,–,–
CCCCCCC(C)OC(=O)COc1nc(F)c(Cl)c(N)c1Cl (centres undefined),17.8 µM (active),5.64 µM (active),38.9 µM (active),7.96 µM (active),–,–,–,–
CCOC(/C=C(\C)CCC=C(C)C)OCC,inactive,inactive,inactive,inactive,–,–,–,–
CC1CCCNC1 (centres undefined),inactive,inactive,inactive,inactive,–,–,–,–
ClC/C=C\CCl,inactive,11.7 µM (active),inactive,inactive,–,–,–,–
CCCC(=O)OCC(COC(=O)CCC)OC(=O)CCC,5.64 µM (active),28.3 µM (active),inactive,inactive,–,–,–,–
C=C(C)C(=O)OCCC[Si](Cl)(Cl)Cl,22.7 µM (active),inactive,inactive,12.7 µM (active),–,–,–,–
